DT40 TDP1 CPT: growth inhibition of DT40 Tdp1-/-;hTDP1 cells with camptothecin (screen for TDP1 inhibitors) | Potency, µM (doses to about 46.2 µM), for inactives: at the highest dose activity change, negative = growth inhibition, most hits filed as inhibitors | AID 686979 | 12% of 420,000 active | chicken DT40 Tdp1-/-;hTDP1 cells + 20 nM CPT, ATP luminescence, 48 h; also: potency is read from the fitted curve at half-maximal effect; nearly all actives have a fitted effect of over 55% in size
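Cell growth measured by CellTiter-Glo luminescence after a minimum 48 h, 37 C compound exposure with 20 nM CPT in Tdp1-knockout DT40 cells stably expressing hTDP1, seeded 400/well; qHTS titration format.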
DT40 TDP1 no CPT: qHTS for Inhibitors of human tyrosyl-DNA phosphodiesterase 1 (TDP1): qHTS in cells in absence of CPT; 15% of 420,000 active; DT40 Tdp1-/- hTDP1 cells, no CPT, ATP luminescence, 48 h; Potency, µM (series often up to 46.2 µM), for the others: at the top dose activity change, negative = growth inhibition, hits mostly inhibitors; also: potency is read from the fitted curve at half-maximal effect; nearly all actives have a fitted effect of over 55% in size
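Cells were dispensed at 400 per well, compounds added by pin tool, plates incubated ≥48 hr at 37 °C, then CellTiter-Glo added for 30 min at room temperature before luminescence reading. Line: DT40 Tdp1-/- complemented with hTDP1; camptothecin omitted.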
HT1080NT lethal: kills 2HG-producing HT-1080-NT fibrosarcoma cells | HT-1080-NT fibrosarcoma viability, CellTiter-Glo ATP luminescence, 48 h | Potency, µM (highest dose often 46.1 µM), without a hit: at the top dose activity, negative = less viability, most hits filed as cytotoxic | 1.6% of 360,000 active;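 also: NT is the 2HG producing partner of a matched IDH1 knockdown line; potency is read from the fitted curve at half-maximal effect; 0% = DMSO-treated cells and -100% = media-only wells without cells; nearly all actives have a fitted effect of over 55% in size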
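HT-1080-NT fibrosarcoma cells (2HG-overproducing), 750 cells/well in RPMI with 5% FBS, dosed after 2 h and incubated 48 h at 37C. CellTiter-Glo luminescence normalized to DMSO and no-cell wells; concentration-response curves fitted and classed.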
HT1080 IDH1KD tx: HT-1080 IDH1 knockdown cell toxicity (counter line) | HT-1080 IDH1 knockdown viability, ATP luminescence, 48 h | Potency, µM (highest dose often 46.1 µM), inactives show top-dose activity, negative = toxicity, usual class: cytotoxic | 2% of 360,000 active | AID 686971;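 also: potency is read from the fitted curve at half-maximal effect; 0% = DMSO wells and -100% = cell-free medium wells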
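Viability of IDH1-knockdown HT-1080 fibrosarcoma cells was assessed by CellTiter-Glo after 48 h at 37 °C with titrated compound; concentration-effect curves were classified by fit quality and response size.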
ALOX12 inh: blocks human arachidonate 12S-lipoxygenase. P18054. purified 12hLO, xylenol orange hydroperoxide absorbance. 1.1% of 580,000 active. AID 1671190. Potency, µM (doses to about 108 µM), for the others: top-dose activity change, negative = inhibition, most hits filed as inhibitors; also: potency is read from the fitted curve at half-maximal effect
Target sequence (P18054 whole entry, looked up): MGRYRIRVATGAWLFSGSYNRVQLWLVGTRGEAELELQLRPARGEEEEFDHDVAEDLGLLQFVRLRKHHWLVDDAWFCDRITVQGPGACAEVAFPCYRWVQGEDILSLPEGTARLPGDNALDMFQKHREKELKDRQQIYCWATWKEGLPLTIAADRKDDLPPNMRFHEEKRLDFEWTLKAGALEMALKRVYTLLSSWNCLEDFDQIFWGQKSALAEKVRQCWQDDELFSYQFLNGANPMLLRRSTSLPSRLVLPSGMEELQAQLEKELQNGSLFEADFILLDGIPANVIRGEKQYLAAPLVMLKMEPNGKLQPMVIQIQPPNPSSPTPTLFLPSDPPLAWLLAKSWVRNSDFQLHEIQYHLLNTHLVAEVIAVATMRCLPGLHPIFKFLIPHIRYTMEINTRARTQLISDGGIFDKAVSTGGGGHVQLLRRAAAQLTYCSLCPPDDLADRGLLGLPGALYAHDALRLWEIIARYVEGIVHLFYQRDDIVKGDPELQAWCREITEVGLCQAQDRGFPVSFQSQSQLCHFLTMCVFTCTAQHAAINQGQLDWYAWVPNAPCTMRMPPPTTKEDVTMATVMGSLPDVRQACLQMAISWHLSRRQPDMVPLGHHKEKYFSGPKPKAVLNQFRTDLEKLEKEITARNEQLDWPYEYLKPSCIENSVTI
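Purified human 12hLO at 150 nM in 25 mM Hepes, 0.01% Triton X-100, pH 7.0, preincubated 15 min at room temperature with compound. Reaction started with 40 uM arachidonic acid, 30 min at room temperature. Hydroperoxide measured by Fe-xylenol orange, 573/405 nm absorbance ratio.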
IL1B secr inh: inhibitors of inflammasome signaling (IL-1 beta secretion); THP-1 LPS/ATP IL-1B secretion, AlphaLISA, 16 h; hits give low values; activity change, % at 57.5 µM; 4.7% of 360,000 active; AID 743279; in the data active = activity change below about -50%; inconclusive = mostly about -30% to -49%
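THP-1 cells pretreated 1 hr with compounds (up to 57.5 uM final), then stimulated with LPS (250 ng/mL final) plus ATP (1.25 mM final); secreted IL-1B measured by AlphaLISA after 16 hr, decreased signal indicating inhibition.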
* hit, by the source's call; ? = inconclusive; / = no result given; [ ] = remark or other dose. Many of the other results were omitted from the sample, so hits are more common in it than they were. Unless noted, calls follow the shape of the dose curve; as a rule, active = well fitted curve in the direction sought with a large enough effect; inconclusive = small, poorly fitted or top-dose-only effect, or another doubt; inactive = no such curve, though single readings can be large; an effect the other way counts as inactive or inconclusive. Unless noted, % is scaled to controls: 0 for no effect and ±100 for the full control effect.

SMILES	DT40 TDP1 CPT	DT40 TDP1 no CPT	HT1080NT lethal	HT1080 IDH1KD tx	ALOX12 inh	IL1B secr inh
C=CCSc1nccc(-c2nn(-c3ccc(C)cc3)ccc2=O)n1	7.3µM*	5.8µM*	?	?	?	-25
CCOCCOC1CCN(C(=O)c2ccc3c(c2)c2ccccc2n3CC)CC1	/	/	/	/	17%	/
O=C(CSc1nc2ccccc2c(=O)[nH]1)Nc1ccccc1	/	/	/	/	-1%	/
COc1cc2c(cc1OC)-c1nnc(C(F)(F)F)n1C(C)(C)C2	/	/	/	/	50%	/
Cc1ccccc1NC(=O)COc1ccc2oc3c(c2c1)CCCC3	16µM*	18µM*	/	/	-20%	/
Cc1ccc2occ(-c3cc(-c4ccc(Cl)cc4)nc4c3COc3ccccc3-4)c(=O)c2c1	0%	1%	/	/	-7%	/
CSc1ccccc1C(=O)OCC(=O)Nc1c(C)n(C)n(-c2ccccc2)c1=O	4%	-9%	13%	3%	8%	-12
CC(=O)OCON[N+]([O-])=NC(C)C	11µM*	?	/	/	/	/
CCOc1ccc(Oc2ccccc2NC(=O)CCc2nc3ccccc3c(=O)[nH]2)cc1	23µM*	21µM*	-4%	-19%	-4%	82
Cc1ccn2c(Nc3ccc4c(c3)OCO4)c(-c3ccc(C)o3)nc2c1	15µM*	?	/	/	?	/
CCCCCCCCN1C(=O)[C@@H](CC(=O)N2CCCCC2)C[C@@]2(C(=O)OC)C1=C[C@H](C(C)(C)C)O[C@@H]2C	/	/	/	/	15%	/
COc1ccccc1C(=O)N1CCC(N2CCNC2=O)CC1	/	/	/	/	4%[6.33 µM]	/
C[C@H](CO)N1C[C@H](C)[C@@H](CN(C)CC2CCCCC2)Oc2c(NC(=O)CCC(F)(F)F)cccc2C1=O	21µM*	15µM*	?	-25%	-2%	7
C[C@]12CC[C@@H]3c4ccc(O)cc4CC[C@H]3[C@@H]1C[C@@H](O)[C@@H]2O	?	-16%	7%	-13%	9%	15
CCn1ccc2cc(S(=O)(=O)N3CCCN(C(=O)Nc4ccc(C)cc4Cl)CC3)ccc21	/	/	/	/	-2%	/
CCC(C)NC(=O)C1(NC(=O)Nc2ccccc2)CCCCC1 (stereo not given)	16µM*	18µM*	1%	0%	309%	-1
O=C1C(=O)N(CNc2ccccn2)c2ccccc21	2.1µM*	1.6µM*	?	-22%	57%	62
O=S1(=O)N=C(N/N=C/c2cccs2)c2ccccc21	-6%	?	-28%	?	49%	-99*
COc1cc(CC(=O)Nc2cccc(SC)c2)cc(OC)c1OC	?	10µM*	-18%	-29%	4%	7
Cc1cccc(NC(=O)CSc2nnc(CNC(=O)c3c(F)cccc3Cl)o2)c1C	6%	-23%	/	/	-18%	/
CCOC(=O)c1sc(-c2ccccc2)cc1NC(=O)Nc1ccc([N+](=O)[O-])cc1	?	21µM*	2%	12%	-12%	15
CCn1c(/C=C\c2ccccc2C)nc2ccccc2c1=O	23µM*	13µM*	-1%	3%	4%	-15
N#Cc1ccc(-c2csc(NC(=O)c3ccc(S(=O)(=O)N4CCCCCC4)cc3)n2)cc1	/	/	/	/	-9%	/
Cc1ccc(NS(=O)(=O)c2c(C)nc3sc(C)c(C)n3c2=O)cc1F	12µM*	15µM*	/	/	?	/
CNc1ccc(OC)cc1-n1cnc(-c2ccc([N+](=O)[O-])cc2)c1	-19%	-14%	-15%	-21%	?	24
SMILES	DT40 TDP1 CPT	DT40 TDP1 no CPT	HT1080NT lethal	HT1080 IDH1KD tx	ALOX12 inh	IL1B secr inh
O=C(NCc1nnc(SCc2ccccc2)n1-c1ccccc1)C12CC3CC(CC(C3)C1)C2	15µM*	18µM*	?	?	28%	?
CCCCC1=CC2=CC(=O)C(C)(OC(=O)CC)C(=O)C2=CN1CCCCO (stereo not given)	16%	-4%	6%	7%	-17%	9
CCCCCCCCN1C(=O)[C@H](CC(=O)NCc2cccc(C(F)(F)F)c2)C[C@@]2(C(=O)OCC)CCC=C12	?	13µM*	?	?	?	-23
Cc1cccc(Cl)c1NC(=S)NN	?	13µM*	3%	2%	?	-8
Cc1c(C(=O)NCc2ccccc2C(F)(F)F)sc(=O)n1Cc1ccc(Cl)c(Cl)c1	?	?	?	-20%	2%	-72*
COc1ccc(NC(=O)c2oc3ccc4c(c3c2C)C(=O)CC(C)(C)O4)cc1OC	21µM*	12µM*	/	/	0%	/
Cc1cc2c(c(=O)n(-c3ccccc3)c(=O)n2CC(=O)Nc2ccc(F)cc2)n1C	/	/	/	/	42%	/
CCN(CC)C(=O)N1c2ccccc2Sc2ccccc21	?	?	-19%	-24%	-1%	7
O=C(Nc1ccccc1Cl)c1cc(C2CCCCN2C(=O)C2CCCCC2)on1 (stereo not given)	-91%	?	-26%	-26%	-2%	5
Cc1cccc2sc(N(CCCN(C)C)C(=O)c3ccc(C(=O)c4ccccc4)cc3)nc12	?	?	?	?	-2%	-8
CC(=O)NC1=NN(C(C)=O)C2(S1)C(=O)N(CCC(C)C)c1c(C)cc(C)cc12 (stereo not given)	/	/	/	/	4%	/
Cc1ccc(C(=O)n2c(-c3ccccc3)cnc2SCC(=O)Nc2ccccc2)cc1	-7%	?	-6%	-2%	-9%	-11
c1ccc(OCCN2CCNCC2)cc1	-10%	-5%	10%	11%	?	10

From PubChem BioAssay
